Sampled rows, rich in hits. Any-hit rate of the full collection: about 9.4%.
Pf growth 96h: Primary qHTS for delayed death inhibitors of the malarial parasite plastid, 96 hour incubation; P. falciparum luciferase reporter growth, 96 h; Potency, µM (titrated, usually from 28.7 µM), without a hit: top-dose activity change, negative = inhibition, most hits filed as inhibitors; 320,000 tested, 6.9% active; AID 504834, 2011; note: % is set by controls: 0 for no effect and ±100 for the full control effect
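Two parasite generations (96 h, 37 C, 5% CO2) of compound exposure in infected erythrocytes (0.05% parasitemia, 2% hematocrit). Luciferase-reporter P. falciparum; decreased luminescence indicates inhibited growth, aimed at apicoplast-acting delayed death.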
AMA1 RON2 block: qHTS for Inhibitors of AMA1-RON; Towards Development of Antimalarial Drug Lead: Primary Screen. Potency, µM (highest dose often 58.2 µM), for the others: at the highest dose activity change, negative = inhibition, actives largely listed as inhibitors. 360,000 tested, 0.2% active. AID 720542, 2013. AlphaScreen AMA1-biotinylated RON2 peptide binding;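 note: 0% = vehicle wells and -100% = peptide control; nearly all actives have a fitted effect of over 45% in size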
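AMA1 (3D7) with his tag at 25 nM final met compounds first, then biotinylated RON2 peptide at 25 nM; detection used donor plus acceptor beads, 10 µg/mL apiece, read by AlphaScreen after 30 min at room temperature.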
SARS PLP yeast: qHTS of Yeast-based Assay for SARS-CoV PLP; S. cerevisiae expressing SARS-CoV PLpro, growth rescue; Potency, µM (titrated, usually from 32.9 µM), without a hit: at the top dose activity, positive = growth rescue, hits mostly activators; 330,000 tested, 0.19% active; calls by dose curve; note: 0% is about no effect; nearly all actives have a fitted effect of over 55% in size
Pf growth 48h: Primary qHTS for delayed death inhibitors of the malarial parasite plastid, 48 hour incubation | Potency, µM (top dose mostly 28.7 µM), inactives show at the highest dose activity change, negative = inhibition, usual class: inhibitors | 310,000 tested, 5.9% active | P. falciparum luciferase growth in erythrocytes, 48 h; note: % is set by controls: 0 for no effect and ±100 for the full control effect
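Parasite viability was followed by luminescence of a genomically integrated firefly luciferase. Cultures held 0.1% parasitemia at 2% hematocrit (final), incubated under 5% CO2 at 37 C.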
The depositor's hits bear a star; ? = inconclusive; . = no result given; ! = not active in a repeat; [ ] = another dose, or the depositor's remark. Unless noted, calls come from the whole dose curve; as a rule, active = well fitted curve in the direction sought with a large enough effect; inconclusive = small, poorly fitted or top-dose-only effect, or another doubt; inactive = no such curve, though single readings can be large; an effect the other way counts as inactive or inconclusive. Potency is the fitted concentration of half-maximal effect.

SMILES | Pf growth 96h | AMA1 RON2 block | SARS PLP yeast | Pf growth 48h
COc1cc2c(cc1OC)-c1cc(Nc3cccc(F)c3)nc(=O)n1CC2 | 4.1µM* | 0% | -5% | ?
CSc1ccccc1NC(=O)COc1ccc(S(=O)(=O)N2CCCC2)cc1 | ? | -1% | 12% | 13µM*
O=c1oc2c3c4c(cc2s1)CCCN4CCC3 | . | 14µM* | -35% | .
COc1cc(COc2ccc3c(C)c(Cc4ccccc4)c(=O)oc3c2C)cc(OC)c1OC | 1.9µM* | -5% | 1% | ?
CC(C)(C)OC(=O)N1CCC(c2c(C(=O)NC3CC3)cnn2-c2ccccc2)CC1 | 15% | -11% | 1% | 12µM*
O=C(NC1CCCC1)C1CCCN(C(=O)Nc2ccccc2)C1 (stereo not given) | -26% | 10% | -1% | 11%
Cc1c(Br)c([N+](=O)[O-])nn1CC(=O)NC1CCCCCC1 | 1.5µM* | -3% | 1% | -12%
CC1CCCN(C(=O)C(=O)c2cn(CC(=O)N3CCCCCC3)c3ccccc23)C1 (stereo not given) | 12µM* | 0% | . | ?
O=C(O)CCc1ccc(-c2cccs2)n1NC(=O)c1ccco1 | 10µM* | -6% | 2% | 8%
CCn1c2ccccc2c2cc(/C=N/n3cn[nH]c3=S)ccc21 | 8.3µM* | 16% | -17% | ?
Cc1ccc(C)c(S(=O)(=O)Nc2cc3c4c(c2)CC(=O)N4CCC3)c1 | ? | -14% | 3% | ?
CC1(C)CC(NC(=O)c2ccc(Cl)c(S(=O)(=O)N(Cc3ccccc3)c3ccccc3)c2)CC(C)(C)N1 | 7.4µM* | 6% | . | 5.2µM*
COc1ccc(/C=C/C(=O)N(C(C)C)C(C)C)cc1Br | ? | -2% | 4% | 6.6µM*
CC(O)C(NS(=O)(=O)c1ccc(Cl)cc1)C(=O)OCC(=O)Nc1cccnc1Cl (stereo not given) | -3% | -6% | 11% | 6%
O=c1c2cc([N+](=O)[O-])ccc2sn1-c1ccccc1 | . | 46% | . | .
COc1cc(/C=N/NC(=O)COc2c(C)cc([N+](=O)[O-])cc2C)ccc1OC(=O)c1ccccc1 | 0% | 10% | 18% | ?
O=C(Nc1ccccc1Cl)c1ccccc1CC(O)(c1ccccc1)c1ccccc1 | . | -1% | . | .
CC(C)NC(=O)CC1C(=O)NCCN1CC(c1ccccc1)c1ccccc1 (stereo not given) | 133% | 3% | -2% | -28%
Clc1ccc(-n2nnnc2CN2CCOCC2)cc1 | 53% | -2% | -5% | 6%
CCCC(=O)Oc1ccc2c(C)cc(=O)oc2c1 | 0% | 0% | -15% | 33%
COc1ccc(C2CC(=O)C(C=NCCN3CCNCC3)=C(O)C2)cc1OC (stereo not given) | 13µM* | . | -1% | -1%
Cc1nc(N2CCN(c3ccccn3)CC2)c2c(C)c(C(=O)N3CCN(c4ccccc4F)CC3)sc2n1 | 24% | -14% | -3% | 8.3µM*
O=C(Cn1nc(Cc2cccnc2)c2ccccc2c1=O)Nc1ccccc1F | -11% | -3% | 2% | -18%
Cc1ccc(S(=O)(=O)N2CCCC(C(=O)NC3CCCC3)C2)cc1 (stereo not given) | ? | -1% | -15% | -5%
CC(=O)c1ccc(N2CCN(C(=O)CCCn3c(=O)[nH]c4ccsc4c3=O)CC2)cc1 | ? | -2% | -7% | ?
NS(=O)(=O)c1cccc(NC(=O)Nc2ccccc2)c1 | 103% | 16% | 1% | 2.1µM*
Cc1onc(-c2c(F)cccc2Cl)c1C(=O)N1CCc2ccccc2C1 | ? | -2% | 2% | 5.9µM*
Cc1ccc(C)c(-n2c(CNC(=O)c3ccco3)nnc2SCC(=O)N2CCc3ccccc32)c1 | 13µM* | 40% | -1% | 8%
Nc1c(C(=O)O)sc2nc3c(cc12)CCCC3 | 29% | 13% | 1% | 31%

Screening results from PubChem BioAssay.
